Assay outcomes from PubChem.
Marburg entry inh = inhibitors of Marburg virus binding or cell entry; 300,000 tested, 1.8% active; Marburg virus pseudotyped entry inhibition, cell reporter; Potency, µM (doses to about 37.8 µM), for inactives: at the highest dose activity change, negative = inhibition, hits mostly inhibitors; calls by dose curve; tested in HEK293 cells; note: potency is the fitted concentration of half-maximal effect; % is set by controls: 0 for no effect and ±100 for the full control effect
FMDV inh = foot and mouth disease virus antiviral activity. FMDV antiviral cell-based qHTS. Potency, µM (series often up to 57.9 µM), for the others: at the highest dose activity change, negative = inhibition, hits mostly inhibitors. 410,000 tested, 1.2% active. AID 1159524; calls by dose curve; tested in HEK293T cells; note: read-out not given here; potency is the fitted concentration of half-maximal effect; % is set by controls: 0 for no effect and ±100 for the full control effect; nearly all actives have a fitted effect of over 45% in size
SARS PLP yeast = SARS-CoV PLP inhibition in yeast. S. cerevisiae expressing SARS-CoV PLpro, growth rescue. 330,000 tested, 0.19% active. AID 485353. Potency, µM (titrated, usually from 32.9 µM), without a hit: at the top dose activity, positive = growth rescue, actives largely listed as activators; calls by dose curve; note: potency is the fitted concentration of half-maximal effect; 0% is about no effect; nearly all actives have a fitted effect of over 55% in size
LASV entry inh = blocks Lassa virus binding to or entry into cells | 300,000 tested, 1.2% active | Lassa virus pseudotype entry inhibition, cell reporter | Potency, µM (doses to about 37.9 µM), for the others: at the top dose activity change, negative = inhibition, most hits filed as inhibitors | AID 540256; calls by dose curve; tested in HEK293 cells; note: potency is the fitted concentration of half-maximal effect; % is set by controls: 0 for no effect and ±100 for the full control effect; nearly all actives have a fitted effect of over 50% in size
HCV inhibitor = HCV inhibition. Potency, µM (titrated, usually from 41.8 µM), for inactives: top-dose activity change, negative = inhibition, usual class: inhibitors. Huh7.5.1 HCVcc-Cre infection, luciferase reporter, 44 h. 340,000 tested, 3.4% active. AID 651820; active = well fitted inhibition curve with a large enough effect; inconclusive = small, poorly fitted or top-dose-only effect, or another doubt; inactive = no such curve, though single readings can be large or run the other way; note: potency is the fitted concentration of half-maximal effect; % is set by controls: 0 for no effect and ±100 for the full control effect
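Seed cells (1,000/well) for 4 h; treat with compound and infect with HCVcc-Cre, moi about 0.5. Incubate 44 h, then detect luciferase activity.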
HCMV inh = human cytomegalovirus inhibition | 410,000 tested, 4.5% active | HFF cells, HCMV-luciferase reporter, 72 h; active compounds read low | activity change, negative = inhibition, % at 57.5 µM | AID 1259415; in the data active = activity change below about -60%; inconclusive = no clear call, values can overlap the other calls; inactive = above about -39%; note: % is set by controls: 0 for no effect and ±100 for the full control effect
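Inhibition of viral replication was scored as loss of reporter luminescence in HFFs infected with HCMV-luciferase (MOI 1 PFU/cell) for 72 h; compounds tested at 2 doses, normalized to buffer and Salinomycin controls.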
* = called active by the depositor; ? = inconclusive; / = no result shown; [ ] = dose if it differs, or a comment. Most compounds without a hit are left out; they make up all but 8% or so of the library.

SMILES	Marburg entry inh	FMDV inh	SARS PLP yeast	LASV entry inh	HCV inhibitor	HCMV inh
COC(=O)CC=C[C@@H](C)[C@H](NC(=O)OCC(Cl)(Cl)Cl)c1cccc(OC)c1	-8%[14.2 µM]	/	/	/	/	/
O=C(Nc1ncc(Cc2ccccc2Cl)s1)c1ccc(-c2cccc([N+](=O)[O-])c2)o1	6%	?	8%	/	22µM*	-63*
C#CCN(C[C@H]1[C@H](OC(=O)Nc2cccs2)[C@H](OC(=O)Nc2cccs2)CN(C(=O)OC(C)C)N1C(=O)OC(C)C)S(=O)(=O)c1ccc(C)cc1	/	/	/	/	/	-79*
O=C(C[C@H]1CC[C@@H]2[C@H](COC[C@@H](O)CN2Cc2cccc(F)c2)O1)NCC1CCCCC1	/	?	/	/	/	-9
CC1CCc2c(sc3nc(C4CC4)nc(N4CCN(C(=O)c5ccco5)CC4)c23)C1 (stereo not drawn)	?	25µM*	/	?	4.5µM*	-86*
COc1ccc(-c2nsc3c(N4CCN(C(=O)c5ccco5)CC4)ncnc23)cc1	-4%	?	1%	-2%	4%	-14
O=C(COC(=O)c1ccccc1Nc1ccccc1)NCc1ccccc1	15%	7%	-12%	8%	5%	22
COc1ccc(OC)c(Nc2ncnc3c2nc2n3CCCC2)c1	/	5%	/	?	/	?
CCC(=O)N(Cc1cc(=O)[nH]c2ccccc12)c1ccccc1	9%	-1%	1%	2%	9%	5
Cc1n(C)c2cc(Cl)ccc2[n+]1Cc1ccccc1	21%[46.1 µM]	-21%	0%	5%	3%	-60*
COc1ccc(-c2csc(C3=C(O)CN(Cc4ccc(S(N)(=O)=O)cc4)C3=N)n2)cc1OC	2%	3%	4%	2%	-16%	-7
COc1cc(/C=C2/CCc3ccccc3C2=O)cc(OC)c1OC	11µM*	?	-26%	?	?	?
CCn1cc(C(=O)OCC(=O)NCc2ccccc2Cl)c(=O)c2ccc(C)nc21	8%[46.1 µM]	-23%	1%	-13%	-13%	-102*
COCCNC(=O)Cn1c(=O)n(-c2ccc(C)c(C)c2)c(=O)c2c3c(sc21)CCCCC3	-9%[46.1 µM]	-4%	/	-25%[46.1 µM]	/	0
CC(=O)c1cccc(S(=O)(=O)Nc2cccc(S(=O)(=O)NC3=NCCC3)c2)c1	36%	51%	?	-2%	7%	-84*
CCOC(=O)c1c(C)[nH]c(C(=O)COC(=O)/C=C/c2ccc(OC(F)F)cc2)c1C	-7%	-9%	10%	-2%	2%	-4
C=C1C(=O)O[C@@H]2[C@H]1CC[C@H](C)[C@]1(O)CCC(=O)[C@@]21C	/	-21%	1%	/	?	-68*
N#Cc1c(N)n(CCNC(=O)c2ccccc2)c2nc3ccccc3nc12	-1%	-21%	14%	-5%	0%	-66*
CCOC(=O)N1CCN(C(=S)NC(=O)c2ccc(F)c(F)c2)CC1	-2%[46.1 µM]	30%	0%	-10%	26%	-89*
COc1cc(C2Oc3cc(C4Oc5cc(O)cc(O)c5C(=O)C4O)ccc3OC2CO)ccc1O (stereo not drawn)	11%	?	22%	7%	?	-67*
Cc1ccccc1OCC(=O)Nc1cccc(S(=O)(=O)NC2=NCCC2)c1	/	51%	4%	/	?	-2
CCOC(=O)c1c(-c2ccccc2)csc1NC(=O)c1nc(SCC)ncc1Cl	?	-19%	/	25%[46.1 µM]	/	6
COc1ccc(N(CC(=O)N2CCN(c3ccc(Cl)cc3)CC2)S(=O)(=O)c2c(C)n[nH]c2C)cc1	?	-1%	2%	?	?	-73*
O=C(c1ccco1)N1CCN(CC(O)COc2ccc3oc4ccccc4c3c2)CC1 (stereo not drawn)	-14%	/	0%	?	13µM*	?
Cc1cc(/C=C2\SC(=S)NC2=O)c(C)n1-c1ccc(O)cc1	/	-2%	-5%	/	-10%	-23
SMILES	Marburg entry inh	FMDV inh	SARS PLP yeast	LASV entry inh	HCV inhibitor	HCMV inh
NC(Cc1cc(O)c(O)cc1O)C(=O)O (stereo not drawn)	4µM*	/	1%	?	3%	/
O=C(Cn1nc(C(F)(F)F)cc1C1CC1)NCc1ccccc1F	-18%	-15%	1%	6%	-14%	-69*
Cc1cccc(C(c2sc3nc(-c4ccco4)nn3c2O)N2CCOCC2)c1 (stereo not drawn)	/	-10%	/	1%[46.1 µM]	/	15
COc1ccc(/C=C(/NC(=O)c2ccco2)C(=O)N2CCc3ccccc32)cc1OC	-6%[46.1 µM]	-8%	-1%	7.9µM*	5%	56
Cc1ccc(-n2c(/C=C/c3ccc4c(c3)OCO4)nc3ccccc3c2=O)cc1	?	/	7%	10%	4%	-102*
O=C(O)c1cccc(-c2nnn(Cc3ccccc3Cl)n2)c1	6.3µM*	-25%	-8%	8.2µM*	17%	117
